Data as given in PubChem BioAssay AID1159580 (chemical genetic matrix, 2015).
Hit rate of the full screen: of about 5,500 compounds, about 2,000 (36%) were called active. Inconclusive results (about 18%) are left out. Rule as the data show it: active = normalized growth mostly below about 0.91 (no sharp cut-off); inconclusive = no clear call, values can overlap the other calls; inactive = mostly above about 0.92. This is one part of the list.

Experiment: chemical genetic growth profiling, strain panel (AID 1159580);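 also: tested at 20 µM; growth read once vehicle control cultures reached saturation at 30 °C; 1 = growth at the plate median or of vehicle wells; lower values mean less growth of the strain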
Conditions: S. cerevisiae deletion strains, growth OD

Measured: normalized growth

Cc1onc(-c2ccccc2)c1-c1ccc(S(N)(=O)=O)cc1
inactive: locus YAL013W, strain DEP1, active compounds read low 0.995 | locus YAL021C, strain ccr4, active compounds read low 1 | locus YAL026C, strain drs2, active compounds read low 1.02 | locus YAL030W, strain snc1, active compounds read low 1 | locus YBL061C, strain skt5, active compounds read low 1 | locus YBR009C, strain hhf1, active compounds read low 1.01 | locus YBR021W, strain FUR4, active compounds read low 1 | locus YBR023C, strain chs3, active compounds read low 1 | locus YBR171W, strain sec66, active compounds read low 0.984 | locus YBR229C, strain ROT2, active compounds read low 0.999 | locus YBR231C, strain swc5, active compounds read low 1 | locus YBR279W, strain paf1, active compounds read low 1 | locus YCL011C, strain gbp2, active compounds read low 0.989 | locus YCL016C, strain dcc1, active compounds read low 1.02 | locus YCL029C, strain bik1, active compounds read low 0.995 | locus YCL061C, strain MRC1, active compounds read low 0.993 | locus YCL069W, strain vba3, active compounds read low 0.995 | locus YCR088W, strain abp1, active compounds read low 0.996 | locus YDL005C, strain med2, active compounds read low 0.996 | locus YDL035C, strain GPR1, active compounds read low 1 | locus YDL040C, strain nat1, active compounds read low 1 | locus YDL074C, strain BRE1, active compounds read low 0.999 | locus YDL101C, strain DUN1, active compounds read low 1 | locus YDL134C, strain PPH21, active compounds read low 1.01 | locus YDL185W, strain tfp1, active compounds read low 0.988 | locus YDL192W, strain arf1, active compounds read low 0.997 | locus YDR001C, strain nth1, active compounds read low 1.01 | locus YDR069C, strain doa4, active compounds read low 1 | locus YDR101C, strain arx1, active compounds read low 0.997 | locus YDR137W, strain rgp1, active compounds read low 1.01 | locus YDR150W, strain NUM1, active compounds read low 1.02 | locus YDR159W, strain sac3, active compounds read low 1.01 | locus YDR162C, strain NBP2, active compounds read low 0.993 | locus YDR195W, strain ref2 0.963 | locus YDR297W, strain sur2, active compounds read low 1 | locus YDR318W, strain mcm21, active compounds read low 0.998 | locus YDR334W, strain swr1, active compounds read low 1.02 | locus YDR335W, strain msn5, active compounds read low 0.997 | locus YDR388W, active compounds read low 0.997 | locus YDR392W, strain spt3, active compounds read low 1.01 | locus YDR502C, strain sam2, active compounds read low 0.99 | locus YEL003W, strain gim4, active compounds read low 1 | locus YEL037C, strain rad23, active compounds read low 1 | locus YEL061C, strain CIN8 (second series), active compounds read low 1.02 | locus YEL061C, strain CIN8, active compounds read low 0.992 | locus YER015W, strain faa2, active compounds read low 0.997 | locus YER016W, strain bim1, active compounds read low 1.01 | locus YER110C, active compounds read low 0.997 | locus YER111C, strain swi4, active compounds read low 0.996 | locus YER155C, strain BEM2 (second series), active compounds read low 1.01 | locus YER155C, strain BEM2, active compounds read low 0.988 | locus YER167W, strain BCK2, active compounds read low 1 | locus YFR010W, strain ubp6, active compounds read low 0.999 | locus YGL078C, strain dbp3, active compounds read low 0.995 | locus YGL086W, strain mad1, active compounds read low 0.988 | locus YGL167C, strain pmr1, active compounds read low 1.02 | locus YGL173C, strain kem1, active compounds read low 1.01 | locus YGL227W, strain vid30, active compounds read low 0.991 | locus YGL240W, strain doc1, active compounds read low 1.01 | locus YGL248W, strain PDE1, active compounds read low 1 | locus YGL253W, strain hxk2, active compounds read low 0.999 | locus YGR078C, strain PAC10, active compounds read low 0.989 | locus YGR135W, strain pre9, active compounds read low 0.995 | locus YGR229C, strain SMI1, active compounds read low 0.994 | locus YGR252W, strain gcn5, active compounds read low 0.985 | locus YHR013C, strain ard1, active compounds read low 1.01 | locus YHR027C, strain rpn1, active compounds read low 1 | locus YHR030C, strain SLT2, active compounds read low 1.01 | locus YHR079C, strain IRE1 (second series), active compounds read low 0.998 | locus YHR094C, strain hxt1, active compounds read low 0.995 | locus YHR129C, strain ARP1, active compounds read low 1 | locus YHR142W, strain chs7, active compounds read low 0.989 | locus YHR200W, strain rpn10, active compounds read low 1 | locus YIL066C, strain RNR3, active compounds read low 0.983 | locus YIL073C, strain SPO22, active compounds read low 1.03 | locus YIL125W, strain kgd1, active compounds read low 0.99 | locus YIR030C, strain dcg1, active compounds read low 1 | locus YJL092W, strain hpr5, active compounds read low 0.995 | locus YJL095W, strain BCK1 (second series), active compounds read low 1.01 | locus YJL095W, strain BCK1, active compounds read low 1.02 | locus YJL115W, strain asf1, active compounds read low 0.998 | locus YJL129C, strain trk1, active compounds read low 0.972 | locus YJL134W, strain LCB3, active compounds read low 1 | locus YJL154C, strain vps35, active compounds read low 1.01 | locus YJL164C, strain tpk1, active compounds read low 1.01 | locus YJL166W, strain qcr8, active compounds read low 1 | locus YJL168C, strain set2, active compounds read low 0.998 | locus YJL187C, strain SWE1 (second series), active compounds read low 1 | locus YJL187C, strain SWE1, active compounds read low 0.996
